# Compound activity from PubChem BioAssay.
# Most compounds without a hit are left out; they make up all but 15% or so of the library.
# Pf growth 48h – P. falciparum growth inhibition at 48 hours (one generation) | P. falciparum luciferase growth in erythrocytes, 48 h | Potency, µM (series often up to 28.7 µM), for inactives: at the top dose activity change, negative = inhibition, usual class: inhibitors | 5.9% of 310,000 active | AID 504832; also: potency is read from the fitted curve at half-maximal effect; % is scaled to controls: 0 for no effect and ±100 for the full control effect
#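 First compound was added to culture medium, then infected red cells at 0.1% parasitemia and 2% hematocrit (final). After incubation at 37 C under 5% CO2, luciferase detection reagent was dispensed and light output recorded.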
# Pf growth 96h – P. falciparum growth inhibition at 96 hours; Potency, µM (doses to about 28.7 µM), for inactives: at the highest dose activity change, negative = inhibition, hits mostly inhibitors; 6.9% of 320,000 active; P. falciparum luciferase reporter growth, 96 h; AID 504834; also: potency is read from the fitted curve at half-maximal effect; % is scaled to controls: 0 for no effect and ±100 for the full control effect
#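 Readout is luminescence from an integrated firefly luciferase in P. falciparum. Red cells, 2% hematocrit and 0.05% parasitemia final, were cultured with compound through two parasite generations (96 hours) at 37 C, 5% CO2.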
# SARS PLpro yeast – SARS-CoV PLP inhibition in yeast. S. cerevisiae expressing SARS-CoV PLpro, growth rescue. Potency, µM (series often up to 32.9 µM), inactives show at the top dose activity, positive = growth rescue, hits mostly activators. 0.19% of 330,000 active. AID 485353; calls by dose curve; also: potency is read from the fitted curve at half-maximal effect; 0% is about no effect; nearly all actives have a fitted effect of over 55% in size
# HCMV inh – human cytomegalovirus inhibition. HFF cells, HCMV-luciferase reporter, 72 h; active compounds read low. activity change, negative = inhibition, % at 57.5 µM. 4.5% of 410,000 active; in the data active = activity change below about -60%; inconclusive = no clear call, values can overlap the other calls; inactive = above about -39%; also: % is scaled to controls: 0 for no effect and ±100 for the full control effect
#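 Steps: HFFs plated, 16 h 37C; compounds added; HCMV-luciferase added to MOI 1 PFU/cell; 72 h 37C; OneGlo reagent, 5 min room temperature; luminescence read, normalized to controls.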
# HCV inh – HCV inhibition. Huh7.5.1 HCVcc-Cre infection, luciferase reporter, 44 h. Potency, µM (highest dose often 41.8 µM), without a hit: at the highest dose activity change, negative = inhibition, usual class: inhibitors. 3.4% of 340,000 active. AID 651820; also: potency is read from the fitted curve at half-maximal effect; % is scaled to controls: 0 for no effect and ±100 for the full control effect
#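 Compounds are dispensed onto cells plated 4 h earlier at 1,000 per well, with HCVcc-Cre virus (about 0.5 moi) added next. Following 44 h of culture, luminescent signal is measured for 15 sec after 15 min with substrate at room temperature.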
# Sm TGR block – inhibitors of Schistosoma mansoni thioredoxin glutathione reductase. Potency, µM (series often up to 114 µM), inactives show at the highest dose activity change, negative = inhibition, usual class: inhibitors. 3% of 360,000 active. purified TGR, DTNB reduction, TNB absorbance 405 nm. Q962Y6; also: potency is read from the fitted curve at half-maximal effect; % is scaled to controls: 0 for no effect and ±100 for the full control effect; nearly all actives have a fitted effect of over 60% in size
#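 First, TGR (20 nM dispensed) and NADPH were mixed with compound. Second, a 15 min room-temperature incubation followed. Third, further NADPH and then DTNB were added to start the reaction. Finally, TNB absorbance was monitored kinetically.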
# Active calls of the source: *; ? = inconclusive; · = not tested or not shown; [ ] = another dose, or the depositor's remark. Unless noted, calls follow the shape of the dose curve; as a rule, active = well fitted curve in the direction sought with a large enough effect; inconclusive = small, poorly fitted or top-dose-only effect, or another doubt; inactive = no such curve, though single readings can be large; an effect the other way counts as inactive or inconclusive.
SMILES,Pf growth 48h,Pf growth 96h,SARS PLpro yeast,HCMV inh,HCV inh,Sm TGR block
CCOc1ccccc1NC(=O)Cn1c(-c2ccc(Cl)cc2)noc1=O,1.7µM*,4.1µM*,5%,-13,?,-27%
CCCc1cc(C(=O)Nc2ccc(C(=O)c3ccccc3)cc2)n(C)n1,?,?,1%,-40,16µM*,15%
CN(CC(=O)Nc1cccc(F)c1)CC(=O)N1CCc2ccccc21,-29%,-24%,-6%,5,7%,-8%
NNC(=O)c1ccc(S(=O)(=O)N2CCc3ccccc32)cc1,12µM*,34%,-2%,1,3%,-5%
COc1ccc(C(=O)Nc2nc(-c3ccccn3)cs2)cc1S(=O)(=O)N1CCOCC1,·,·,-1%,0,11µM*,·
Cc1nc2ccc(NS(=O)(=O)c3cccc([N+](=O)[O-])c3)cc2s1,·,·,-1%,?,11µM*,·
CN(C)c1ccc(N2C(=NC(=O)COc3ccccc3)SC3CS(=O)(=O)CC32)cc1 (centres undefined),3%,?,3%,52,5%,-9%
COc1ccc(CCNC(=O)N2c3ccccc3Sc3ccccc32)cc1,·,·,·,?,10µM*,·
CCCn1c(SCC(=O)N2CC(=O)Nc3ccccc32)n[nH]c1=O,·,·,16%,32,-3%,·
COC(=O)c1ccccc1NC(=O)c1noc2c1CSc1ccccc1-2,·,·,·,-14,·,3.5µM*
CC(C)(O)C#Cc1ccc(C(=O)NC(CCCNC(N)=O)C(=O)O)s1 (centres undefined),2%[5.75 µM],?,0%,-28,-3%,6%
O=C(O)CCCCCNC(=O)/C(=C\c1ccco1)NC(=O)c1ccco1,8%,?,-5%,-5,9%,100µM*
Nc1nc(=O)n(C2CC(O)C(CO)O2)cc1F (centres undefined),·,·,·,-97*,-9%,·
Cc1ccc(NC(=O)CC2OC(=O)c3ccccc32)cc1S(=O)(=O)N1CCCCCC1 (centres undefined),8.3µM*,?,-2%,-3,?,25µM*
CCOc1ccc2[nH]c(SCC(=O)OC)c([N+](=O)[O-])c2c1,29%,11%,0%,38,15%,45µM*
Cc1c(/C=N/Nc2ccc(F)cc2)c(O)n(C)c(=O)c1C#N,-12%,21%,0%,-16,9%,25µM*
COc1ccc(-c2cc(C(=O)N/N=C(\C)c3cccnc3)c3ccccc3n2)c(OC)c1,29%,?,2%,7,-1%,-5%
CC1CCCN(C(=O)COC(=O)c2cc([N+](=O)[O-])ccc2N2CCOCC2)C1 (centres undefined),-22%,-5%,-9%,-13,32µM*,-28%
COc1ccccc1NC(=O)CSc1nnc(C)n1CCc1ccccc1,?,10µM*,1%,58,4%,-7%
CCCn1nc([N+](=O)[O-])c(C(C#N)c2nc3ccccc3s2)c(Cl)c1=O (centres undefined),·,-37%,-57%,-90*,?,1.3µM*
CCN(CC)Cc1cc2[nH]c3c4ccc(Cl)cc4ncc3c2cc1OC,0.074µM*,0.093µM*,0%,73,?,10%
COC(=O)C[C@@H]1CC[C@H](NC(=O)Nc2ccc(F)cc2)[C@@H](CO)O1,·,·,·,-6,·,·
Cc1ccc(Nc2nc(N)nc(CN3CCN(C)CC3)n2)cc1C,0%,?,-1%,·,·,7%
COc1ccc(CNC(=O)c2cn(Cc3ccccc3F)c(=O)s2)cc1,·,·,·,48,·,·
CN(C)C(=O)CCc1ccc2c3c([nH]c2c1)[C@]1(C)[C@@H](C(=O)N2CCCCC2)C[C@H](CC(=O)NCc2cccc(C(F)(F)F)c2)C(=O)N1CC3,·,·,-7%,11,?,·
SMILES,Pf growth 48h,Pf growth 96h,SARS PLpro yeast,HCMV inh,HCV inh,Sm TGR block
COc1ccc(C(=O)Nc2nc3ccc(OC)cc3s2)cc1,30%,-8%,-5%,23,?,-11%
COC(=O)Sc1nnc(-c2ccc(Br)cc2)o1,2%,·,-12%,·,·,45µM*
CC(=O)N1c2cc3ccccc3cc2N(C(C)=O)c2cc3ccccc3cc21,·,·,·,14,8%,·
CC(=O)Nc1ccc(S(=O)(=O)N(C)CC(=O)N(C)Cc2sccc2C)cc1,-20%,?,14%,?,-9%,1%
Cc1ccc(C(C)C)c(OCC(O)CN2CCc3ccccc3C2)c1 (centres undefined),?,?,-1%,-17,?,1%
COc1ccccc1CNC(=O)C(=O)NCC(c1ccco1)S(=O)(=O)c1cccs1 (centres undefined),·,·,·,-3,·,8.9µM*
COc1ccccc1CCn1cnc(-c2ccccc2F)c1CC(C)C,·,·,·,-83*,·,·
COc1ccccc1NS(=O)(=O)c1cccc(C(=O)N/N=C(\C)c2cccnc2)c1,?,?,1%,2,-9%,-7%
CN(C)/C=C1\SC(=S)N(c2ccc(Br)cc2)C1=O,2.3µM*,75%,-4%,10,1%,-3%
CC1=C(C(=O)Nc2ccccc2)C(c2ccncc2)C(C#N)=C(SCC(=O)NC(C)C)N1 (centres undefined),10µM*,33%,8%,-39,-9%,-4%
COc1ccc(/C=C(/NC(=O)c2cccs2)C(=O)N2CCOCC2)cc1OC,8%,43%,-19%,1,-13%,-13%
CC(C)(O)C#Cc1ccc(C(=O)NCc2ccccc2F)cc1,46%,-24%,?,26,-6%,11%
Cc1c(-c2ccccc2)nnn1-c1ccc(F)c(Cl)c1,·,·,·,28,·,·
O=C(NCCCN1CCOCC1)c1ccc2c(c1)N(Cc1cccc(Cl)c1)C(=O)c1ccccc1S2=O (centres undefined),12µM*,-7%,3%,?,?,-7%
